Laboratory results reported in PubChem BioAssay (NCI).
Compounds without any hit were thinned out: in the full panel of roughly 79,000, 15% have a hit. Active and inactive are the calls of the source. No stated cut-off is given here; in the data, active means growth inhibition above about 70%; inactive means the rest.

Legend:
[1] = NCI Yeast Anticancer Drug Screen. Data for the rad52 strain (AID 147);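 further: 0% = growth of vehicle-treated control cultures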; details: S. cerevisiae rad52 mutant growth inhibition, hits give high values
Summary of the method: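 Compounds are applied to a genetically defined yeast strain lacking normal DNA damage repair, and inhibition of growth is expressed relative to cultures given vehicle only.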

[2] = NCI Yeast Anticancer Drug Screen. Data for the wt1 strain (AID 149);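 further: 0% = growth of vehicle-treated wt1 cultures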; details: S. cerevisiae wt1 strain (SPY 50644) growth inhibition, hits give high values
Summary of the method: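 Compounds are added to wt1 yeast cultures. Growth is then measured. Inhibition is expressed relative to vehicle-treated controls.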

[3] = NCI Yeast Anticancer Drug Screen. Data for the rad50EPP+ strain (AID 151);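 further: 0% = growth of vehicle-treated control cultures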; details: S. cerevisiae rad50 mutant strain, hits give high values
Summary of the method: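 Compounds were applied to the rad50EPP+ yeast strain, which bears a defined DNA repair alteration, and growth inhibition was determined relative to vehicle-treated cultures.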

[4] = NCI Yeast Anticancer Drug Screen. Data for the mgt1 strain (AID 153); details: S. cerevisiae mgt1 mutant growth inhibition, hits give high values
Summary of the method: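 Strain: mgt1 yeast, one of a set carrying defined DNA damage repair or cell cycle control alterations. Compound-treated growth compared with vehicle.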

[5] = NCI Yeast Anticancer Drug Screen. Data for the rad50 strain (AID 155);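 further: 0% = growth of vehicle-only cultures of the same strain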; details: S. cerevisiae rad50 strain growth inhibition, hits give high values
Summary of the method: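 Inhibition values express reduced yeast growth in compound-treated cultures relative to vehicle-treated controls.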

[6] = NCI Yeast Anticancer Drug Screen. Data for the mec2-1 strain (AID 157); details: S. cerevisiae mec2-1 strain, hits give high values
Summary of the method: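 Strain: mec2-1 (DNA repair/cell cycle alteration). Compound exposure, then growth measured; inhibition expressed relative to vehicle.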

[7] = NCI Yeast Anticancer Drug Screen. Data for the rad14 strain (AID 159);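 further: 0% = growth of vehicle-treated control cultures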; details: S. cerevisiae rad14 strain growth inhibition, hits give high values
Summary of the method: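 A mutant yeast strain defective in DNA damage repair is treated with compound; inhibition of its growth is scored against untreated, vehicle-exposed cultures.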

[8] = NCI Yeast Anticancer Drug Screen. Data for the sgs1 mgt1 strain (AID 161);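 further: 0% = growth of cultures given vehicle only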; details: S. cerevisiae sgs1 mgt1 strain, hits give high values
Summary of the method: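 Read-out: growth inhibition vs vehicle controls. Cells: mutant yeast strain deficient in DNA damage repair.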

[9] = NCI Yeast Anticancer Drug Screen. Data for the CLN2oe strain (AID 163);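 further: 0% = growth of vehicle-only control cultures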; details: S. cerevisiae CLN2oe strain, hits give high values
Summary of the method: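 Growth of a genetically modified yeast strain is measured after compound exposure and compared with cultures given vehicle alone.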

[10] = NCI Yeast Anticancer Drug Screen. Data for the cln2 rad14 strain (AID 165);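 further: 0% = growth equal to vehicle treated cultures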; details: S. cerevisiae cln2 rad14 strain, hits give high values
Summary of the method: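 Compounds are applied to the cln2 rad14 yeast strain, and growth is then compared with that of vehicle-treated cultures to give inhibition.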

[11] = NCI Yeast Anticancer Drug Screen. Data for the bub3 strain (AID 167); details: S. cerevisiae bub3 mutant strain, hits give high values
Summary of the method: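 Steps: expose the mutant yeast strain to compound; grow alongside vehicle-treated cultures; measure growth; express inhibition against the vehicle cultures.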

[12] = NCI Yeast Anticancer Drug Screen. Data for the wt2 strain (AID 169);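 further: 0% = growth of vehicle-treated yeast cultures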; details: S. cerevisiae wt2 strain growth inhibition, hits give high values
Summary of the method: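 This strain belongs to a panel of yeast strains with defined genetic alterations in DNA damage repair or cell cycle control. Compounds are applied, and growth inhibition is measured against vehicle-treated cultures.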

[13] = NCI Yeast Anticancer Drug Screen. Data for the sgs1 strain (AID 173);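 further: 0% = growth of vehicle-only control cultures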; details: S. cerevisiae sgs1 mutant, hits give high values
Summary of the method: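 Growth of a yeast strain bearing a defined genetic alteration is measured after compound treatment. Inhibition is expressed relative to vehicle-only controls.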

[14] = NCI Yeast Anticancer Drug Screen. Data for the mlh1 rad18 strain (AID 175); details: S. cerevisiae mlh1 rad18 strain growth inhibition, hits give high values
Summary of the method: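 Read-out is yeast growth inhibition, calculated against vehicle-only controls. The compound was applied to a strain engineered with DNA damage repair alterations.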

[15] = at 5.0 µM (retest, dose inferred, filed as 0.5)
[16] = at 50.0 µM (retest, dose inferred, filed as 5.0)

Measured: growth inhibition

CC(=O)ON=C1C=CC(=C(C#N)c2ccc(Cl)cc2)C=C1
active: [3]; at 33.0 µM 91% | [3]; at 100.0 µM 96% | [4]; at 100.0 µM 77% | [5]; [16] 97% | [5]; at 50.0 µM 99.4% | [6]; [16] 99% | [6]; at 50.0 µM 99% | [7]; at 100.0 µM 98% | [8]; [16] 99% | [8]; at 50.0 µM 99.5% | [10]; [16] 98% | [10]; at 50.0 µM 77.1% | [11]; [16] 75% | [12]; at 100.0 µM 86% | [13]; at 100.0 µM 95% | [14]; [16] 97% | [14]; at 50.0 µM 98.5%
inactive: [1]; at 1.2 µM 1% | [1]; at 3.7 µM -1% | [1]; at 11.0 µM 1% | [1]; at 33.0 µM 22% | [1]; at 100.0 µM 69% | [2]; at 1.2 µM 0% | [2]; at 3.7 µM 0% | [2]; at 11.0 µM 4% | [2]; at 33.0 µM 10% | [2]; at 100.0 µM 61% | [3]; at 1.2 µM 19% | [3]; at 3.7 µM 38% | [3]; at 11.0 µM 64% | [4]; at 1.2 µM 0% | [4]; at 3.7 µM 2% | [4]; at 11.0 µM 4% | [4]; at 33.0 µM 42% | [5]; at 1.2 µM 0% | [5]; at 3.7 µM -3% | [5]; [15] 25% | [5]; at 11.0 µM -1% | [5]; at 33.0 µM 9% | [5]; at 100.0 µM 59% | [6]; at 1.2 µM -1% | [6]; at 3.7 µM 0% | [6]; [15] 11% | [6]; at 11.0 µM 1% | [6]; at 33.0 µM 19% | [6]; at 100.0 µM 59% | [7]; at 1.2 µM -3% | [7]; at 3.7 µM -4% | [7]; at 11.0 µM -1% | [7]; at 33.0 µM 22% | [8]; [15] 41% | [9]; at 1.2 µM -3% | [9]; at 3.7 µM -8% | [9]; at 11.0 µM -1% | [9]; at 33.0 µM 3% | [9]; at 100.0 µM 56% | [10]; [15] 7% | [11]; at 1.2 µM -4% | [11]; at 3.7 µM -4% | [11]; [15] 3% | [11]; at 11.0 µM -5% | [11]; at 33.0 µM 7% | [11]; at 50.0 µM 56% | [11]; at 100.0 µM 50% | [12]; at 1.2 µM 1% | [12]; at 3.7 µM 3% | [12]; at 11.0 µM 9% | [12]; at 33.0 µM 52% | [13]; at 1.2 µM 2% | [13]; at 3.7 µM 10% | [13]; at 11.0 µM 16% | [13]; at 33.0 µM 58% | [14]; [15] 29%
